Test results published in PMC13494018.

B1: d4r5_design_ppi_400_dldesign_0_cycle0_af2pred (protein)
chain: AAAAAAAKAAAKAAAEKDLKRAEEAYKNAKKNKDNKEIVFKNYAEIETKAARADALAAADPYAAEAAKKIKELAEEAEKILK
B2: d4r5_design_ppi_459_dldesign_0_cycle1_af2pred (protein)
chain: DLEALKEKYLKETKAAAEKAAKIDKKVGDELKDLAELIKEGYGVKGNYNKAKALAAKAEADAKKEAALKA
B3: d4r5_design_ppi_347_dldesign_0_cycle1_af2pred (protein)
chain: GREEEAKRVAEVILERLKDPKAQEAAKKTGEAGKAFLEAYELYKKDREAGIEYLAKEILKNPSWAQDFRENYAEEEAK
B4: d4r5_design_ppi_384_dldesign_0_cycle1_af2pred (protein)
chain: GITWDELMDIQADAFYYLSEAKKITPEAEAKAKELYQKSLEYYKKAAEYLAKAEEVGPEAKEEAKEYADKAAEEVEKLKKLVEEAKN
B5: d4r5_design_ppi_490_dldesign_0_cycle0_af2pred (protein)
chain: SKEEEAKKTGKEQVKKVKETAETGTAAETAETAQEARAELNEKAAEAGTEEARKIAEEAKKEIREIVKKKKEEEA
B6: d4r5_design_ppi_429_dldesign_0_cycle0_af2pred (protein)
chain: VEEAKKLGEEYIKKVKEAKDAKEALEIGEKAAKELVEKAKASEDGETAQAYLEAASEVKATALRQARKLEE
B7: d4r5_design_ppi_466_dldesign_0_cycle1_af2pred (protein)
chain: EEKKKILEEAAKEAAAAAKADNPELAPRVERLAKRAVEIGTKQKSVEAAAGVMENAADQAAAAAPAAAAVLKKGAEELEKLAK
B8: d4r5_design_ppi_428_dldesign_0_cycle1_af2pred (protein)
chain: AAAAAETAAARERAARDLARAEAAAKAGKADPSKAPLAIAILEGVAERFEFYAKAAGPAAAAVAREAAERAKALAKEL
B9: d4r5_design_ppi_375_dldesign_0_cycle0_af2pred (protein)
chain: KEKEMANKLQEKIEELYSAATPEQQSKVSEKIKEARKAAKEAVKKYKEDEEKGKELFKKAEEILEEGLKEAK
B10: d4r5_design_ppi_438_dldesign_0_cycle0_af2pred (protein)
chain: SKEEMERRAEQVEKAVEGAEEEAKEGTPEEALALLRSVLRRAKEVAEESKKYPEVKKRAEKALERAEKIKKELLEK
B11: d4r5_design_ppi_378_dldesign_0_cycle0_af2pred (protein)
chain: AAAAAAAARAAMAAQAAANAAKAKEVFDKLAETYPEAKDEAKAKAAEVAAAFAATAAAGGDQAQLTANNNAAQDARSEVIAIANKK
B12: d4r5_design_ppi_384_dldesign_0_cycle0_af2pred (protein)
chain: AVTWDEILDIQARANYYLSEAKKLTEEAYKEAKKLYEEARKHYGEAAKYLADAPKVGEEAKKKAAEHAKEAEKLVKELEELVKKAKE
B13: d4r5_design_ppi_473_dldesign_0_cycle1_af2pred (protein)
chain: GEAKRKKAEALLERYKARAEELIEKAKASDYVTAESYAISVETRFTDFAAAAEKDPATKEVAKRAKKVGKEYVEKLKKIAEEKKAAE
B14: d4r5_design_ppi_438_dldesign_0_cycle1_af2pred (protein)
chain: DLEELKRRAEQVELLVEMAEEEAKTGSKEEALALLNSAIRDAKEVAEEGAAYPEVSERAKAALERAEKIRKELLAS
B15: d4r5_design_ppi_375_dldesign_0_cycle1_af2pred (protein)
chain: AAKEMANELQELIEKLREASSVKDQNEVSKVIKEARKKAKEAIKAYEKDPELGKKLFEEAKEILEKALKKAE
B16: d4r5_design_ppi_448_dldesign_0_cycle0_af2pred (protein)
chain: MKEKLKKEAKEAEKKMEELIKKIEEANPEAGKVAREAREKGKASPKGREYTNKGISEAGKLAGPEVAPIAQEARQEAAAADAYKKII
B17: d4r5_design_ppi_466_dldesign_0_cycle0_af2pred (protein)
chain: SEAEEILRETVERATAAAAAEDPALAPRVRAAAERAAEIAKSQKSIEAAAGVLEIFADRAAAASPAAAAVAREGARRLEELAK
B18: d4r5_design_ppi_400_dldesign_0_cycle1_af2pred (protein)
chain: AAAEAAAKEAAKAKADELLKKAKESYEEAKKNKDNKELVFKYLADIEVKAAQADFLGAKDPYAKEKAKEIEKLAKEAEKILK
B19: d4r5_design_ppi_435_dldesign_0_cycle1_af2pred (protein)
chain: SKSKKEAEKMREATRAFKEAGKAAAAAIASGETGEEAIAAARAKAEEVIKEAKEVGEGAGEFAEMLKENLDKALAAAS

The binders below were run against VTCN1, Q7Z7D3.
VTCN1, Q7Z7D3, sequence (Q7Z7D3 whole entry): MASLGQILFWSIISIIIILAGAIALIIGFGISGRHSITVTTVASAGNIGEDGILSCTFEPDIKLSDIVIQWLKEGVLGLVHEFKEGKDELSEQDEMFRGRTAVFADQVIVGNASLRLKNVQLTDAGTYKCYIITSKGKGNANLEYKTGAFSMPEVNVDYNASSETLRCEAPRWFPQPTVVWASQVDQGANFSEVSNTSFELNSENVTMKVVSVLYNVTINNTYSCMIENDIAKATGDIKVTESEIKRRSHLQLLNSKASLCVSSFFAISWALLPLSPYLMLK

Binding in a display sort, inactive:
B1 not found
B2 not found
B3 not found
B4 not found
B5 not found
B6 not found
B7 not found
B8 not found
B9 not found
B10 not found
B11 not found
B12 not found
B13 not found
B14 not found
B15 not found
B16 not found
B17 not found
B18 not found
B19 not found
